# Test results published in article PMC5913336, “True equilibrium measurement of transcription factor-DNA binding affinities using automated polarization microscopy”.
# Molecular target: T1, Kni (Drosophila melanogaster, UniProt P10734 2-102)
# T1 sequence: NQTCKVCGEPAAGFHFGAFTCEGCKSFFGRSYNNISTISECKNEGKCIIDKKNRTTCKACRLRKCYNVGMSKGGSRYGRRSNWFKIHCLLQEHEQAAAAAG
# Test: FP; 33 mM phosphate pH 7.0, 90 mM NaCl, 0.01% Tween 20, 0.1 mM DTT, 0.5% agarose; room temperature
# Settings: tags: N-GST (pGEX-6P-1, kept); dsDNA, one strand shown
row,Sequence,binding signal
1,CAAATCTAGAGCACT,2.46 Kd / Kd of best base at the position
2,CAAAACTAGAGCATT,2.42 Kd / Kd of best base at the position
3,CACAACTAGAGCACT,2.2 Kd / Kd of best base at the position
4,CGAAACTAGAGCACT,1.31 Kd / Kd of best base at the position
5,CTAAACTAGAGCACT,1.45 Kd / Kd of best base at the position
6,CAAAAATAGAGCACT,2.52 Kd / Kd of best base at the position
7,GAAAACTAGAGCACT,1.36 Kd / Kd of best base at the position
8,CAAAACTACAGCACT,52.4 Kd / Kd of best base at the position
9,CAACACTAGAGCACT,31.8 Kd / Kd of best base at the position
10,CATAACTAGAGCACT,1.93 Kd / Kd of best base at the position
11,CAAGACTAGAGCACT,9.44 Kd / Kd of best base at the position
12,CAAACCTAGAGCACT,16.3 Kd / Kd of best base at the position
13,CAAAACTAGAGCACA,2.62 Kd / Kd of best base at the position
14,CAAAACTAGAGCTCT,7.77 Kd / Kd of best base at the position
15,CAAAGCTAGAGCACT,16.3 Kd / Kd of best base at the position
16,CAAAACTAGAGAACT,69.3 Kd / Kd of best base at the position
17,CAAAATTAGAGCACT,1.05 Kd / Kd of best base at the position
18,CAAAACTAGTGCACT,4.66 Kd / Kd of best base at the position

row,Sequence,binding signal
1,CAAAACTAGAGCAGT,2.97 Kd / Kd of best base at the position
2,CAAAACTAGAGCGCT,3.42 Kd / Kd of best base at the position
3,CAAAACCAGAGCACT,2.45 Kd / Kd of best base at the position
4,CAAAACTATAGCACT,12.9 Kd / Kd of best base at the position
5,CAAAACTAGATCACT,1.39 Kd / Kd of best base at the position
6,CAAAACTCGAGCACT,9.21 Kd / Kd of best base at the position
7,CAAAAGTAGAGCACT,1.65 Kd / Kd of best base at the position
8,CAGAACTAGAGCACT,1.99 Kd / Kd of best base at the position
9,CAAAACTAGAGGACT,36 Kd / Kd of best base at the position
10,CAAAACTAGAGCACG,2.74 Kd / Kd of best base at the position
11,CAAAACTAGAGTACT,5.23 Kd / Kd of best base at the position
12,CAAAACTAGGGCACT,2.34 Kd / Kd of best base at the position
13,CAAAACTAGAGCACC,2.3 Kd / Kd of best base at the position
14,CAAAACAAGAGCACT,7.6 Kd / Kd of best base at the position
15,CAAAACTAGCGCACT,9.49 Kd / Kd of best base at the position
16,CAAAACTAGAGCCCT,12.1 Kd / Kd of best base at the position
17,CAAAACGAGAGCACT,3.56 Kd / Kd of best base at the position
18,CAAAACTAGAACACT,3.87 Kd / Kd of best base at the position

# Molecular target: T2, Pan (Drosophila melanogaster, UniProt P91943 258-356)
# T2 sequence: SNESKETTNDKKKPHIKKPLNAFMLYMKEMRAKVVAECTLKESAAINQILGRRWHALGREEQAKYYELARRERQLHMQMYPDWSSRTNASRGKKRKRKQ
# Test: as above
# Settings: tags: N-GST (pGEX-6P-1, kept); dsDNA, one strand shown
Sequence,binding signal,Kd [nM]
AGTCTTTGATAGA,1.78 Kd / Kd of best base at the position,–
AGTCTCTGATAAA,9.73 Kd / Kd of best base at the position,–
AGTCTTTGATAAA,–,~73
